Measured values taken from PubChem BioAssay.
The source made the active and inactive calls.

Assays:
[1] = compound effects on lung adenocarcinoma cell viability – A549, calcein-AM fluorescence, 48 h, basal, profiling panel (AID 1162); settings: higher = more signal
[2] = compound effects on differentiated 3T3-L1 adipocyte viability – cell-based, 3T3-L1 adipocytes, calcein-AM fluorescence, 48 h, basal, profiling panel (AID 1163); settings: 3T3-L1 adipocytes viability, higher = more signal
[3] = compound effects on hepatocellular carcinoma cell viability – HepG2, calcein-AM fluorescence, 48 h, basal, profiling panel (AID 1164); settings: higher = more signal
[4] = compound effects on multiple myeloma cell viability – MM1S, calcein-AM fluorescence, 48 h, basal, profiling panel (AID 1165); settings: higher = more signal;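 further: viability of MM1S multiple myeloma cells under basal unstimulated conditions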
[5] = calcein-AM signal in unstimulated myeloma cells – cell-based, calcein-AM fluorescence, 48 h, PK04 Diversity Set, profiling panel (AID 1166); settings: RPMI8226 myeloma viability, higher = more signal;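 further: cells grown under basal conditions without added stimulus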
[6] = JC-1 mitochondrial signal, unstimulated HepG2 cells – cell-based, JC-1 fluorescence, 24 h, 100 nL compound, profiling panel (AID 1167); settings: HepG2 mitochondrial potential, higher = more signal
[7] = JC-1 mitochondrial signal, unstimulated adipocytes – cell-based, JC-1 fluorescence, 3T3-L1 adipocytes, 24 h, 100 nL compound, profiling panel (AID 1168); settings: JC-1 mitochondrial fluorescence, higher = more signal, called active from +8 up or from −8 down
[8] = JC-1 mitochondrial signal, unstimulated myeloma cells – cell-based, JC-1 fluorescence, RPMI8226, 24 h, 100 nL compound, profiling panel (AID 1169); settings: JC-1 mitochondrial potential fluorescence, higher = more signal
[9] = JC-1 mitochondrial signal, unstimulated MM1S myeloma – cell-based, JC-1 fluorescence, 24 h, 100 nL compound, profiling panel (AID 1170); settings: MM1S mitochondrial potential, higher = more signal
[10] = resazurin metabolic signal in A549 cells – cell-based, resazurin fluorescence, 24 h, PK04 Diversity Set, profiling panel (AID 1171); settings: A549 viability, higher = more signal, called active from +8 up or from −8 down
Further: test concentration not given here.

| Compound | z-score [1] | z-score [2] | z-score [3] | z-score [4] | z-score [5] | z-score [6] | z-score [7] | z-score [8] | z-score [9] | z-score [10] |
| --- | --- | --- | --- | --- | --- | --- | --- | --- | --- | --- |
| COC(=O)c1c2oc(c1C(=O)OC)C(=O)N(Cc1ccccc1)Cc1cn(nn1)C[C@H](Cc1ccccc1)NC(=O)N[C@H](CO)CC2 | 2.05 | 0.92 | 0.377 | 1.18 | 1.75 | 1.9 | -0.397 (inactive) | -0.201 | -0.62 | 1.27 (inactive) |
| COc1ccc([Si](C)(C)[C@@H]2[C@@H](CC(=O)N3Cc4ccccc4C[C@H]3CO)O[C@]3(C(=O)N(Cc4cccc(N5C(=O)c6cccc7cccc5c67)c4)c4ccccc43)[C@H]2C)cc1 | -0.419 | 1.11 | -0.553 | -0.428 | -1.41 | -0.715 | 1.14 (inactive) | -0.98 | -1.36 | -1.28 (inactive) |
| C=CCC(OC(C)=O)[C@@H]1[C@@H](N(Cc2cccc3ccccc23)C(=O)Cc2ccc(OC)cc2)c2cc(OCCCO)ccc2N1C(=O)c1ccc2ccccc2n1 (stereo not given in full) | -0.639 | 1.69 | 0.493 | -1.27 | -0.192 | 1.64 | -0.0994 (inactive) | 0.106 | 0.306 | 0.679 (inactive) |
| CN(C)CCCNC(=O)[C@@]1(C)c2ccccc2C(=O)N(Cc2ccccc2)[C@H]1c1ccc(CO)cc1 | 0.0156 | 0.451 | 0.339 | -0.748 | 0.3 | 0.303 | 0.457 (inactive) | -0.798 | 0.445 | 0.356 (inactive) |
| CN(C)C(=O)[C@@]1(CCS(=O)(=O)c2ccccc2)N=C(c2ccc(OCCCO)cc2)O[C@H]1c1ccccc1 | 0.0979 | 0.171 | 0.568 | -0.215 | -2.01 | -0.104 | -0.268 (inactive) | 0.331 | 0.0134 | -0.124 (inactive) |
| COc1ccc([Si](C)(C)[C@@H]2[C@@H](CC(=O)N3Cc4ccccc4C[C@H]3CO)O[C@]3(C(=O)N(C)c4ccccc43)[C@H]2C)cc1 | -2.16 | 0.0677 | -4.12 | -2.66 | -4.4 | -0.682 | 1.08 (inactive) | -1.14 | -2.28 | -1.42 (inactive) |
| CN(C)C(=O)[C@]1(CCS(=O)(=O)c2ccccc2)N=C(c2ccc(OCCCO)cc2)O[C@@H]1c1ccccc1N=[N+]=[N-] | 1.12 | 0.503 | 0.591 | -0.133 | 0.517 | 0.621 | -0.00563 (inactive) | -1.18 | -0.809 | -0.859 (inactive) |
| C=CCN1Cc2ccccc2[C@H]2OC(c3ccc(OCCCO)cc3)=N[C@@]2(CC=C)C1=O | -0.391 | 0.659 | -0.121 | -1.7 | -2.4 | 2.11 | 0.661 (inactive) | -0.807 | -1.01 | -1.18 (inactive) |
| C=C(/C(=C/C[C@@H](OC(C)=O)c1cccc(OCCO)c1)c1cc(C(=O)OC)ccc1OC)C(C)C | -0.0413 | 0.0983 | -0.159 | -0.881 | -0.264 | 1.86 | -0.789 (inactive) | 0.373 | -0.682 | 2.17 (inactive) |
| CCCCCCc1nc(C2CC2)cc2c1[Si](C(C)C)(C(C)C)OC2 | -0.315 | 0.865 | -0.131 | -2.26 | -1.92 | -1.01 | -0.0319 (inactive) | -0.651 | -0.00829 | -0.366 (inactive) |
| CC(c1ccccc1)C(O)C1C=CC2C(=O)N(c3ccccc3)C(=O)C2N1Nc1ccc([N+](=O)[O-])cc1 (stereo not given) | -0.898 | -0.755 | 0.204 | 0.48 | -0.129 | -0.411 | -1 (inactive) | -1.03 | -1.44 | 1.07 (inactive) |
| O=C(NCC(F)(F)F)[C@@H]1c2ccccc2C(=O)N(Cc2cc(F)cc(C(F)(F)F)c2)[C@H]1c1ccc(CO)cc1 | 0.792 | 0.929 | -0.158 | 0.227 | -0.202 | 1.23 | 0.00233 (inactive) | -0.656 | -0.389 | 0.44 (inactive) |
| CC(=O)NCCCC[C@@H]1NC(=O)[C@H]2C[C@@H](C(=O)NCCCC[N+](C)(C)C)[C@@H](c3cccc(OCCO)c3)N2C1=O | -0.443 | 0.247 | -0.641 | -1.7 | 0.206 | 0.105 | 0.169 (inactive) | -0.336 | 1.03 | -0.549 (inactive) |
| CCOc1cc(C(O)C2C=CC3C(=O)N(c4ccccc4)C(=O)C3N2Nc2ccc(C#N)cc2)ccc1O (stereo not given) | -0.403 | -0.958 | 0.264 | -1.49 | -1.01 | -2.67 | -1.55 (inactive) | 0.674 | -0.443 | -0.883 (inactive) |
| COC(=O)C(CC#Cc1ccc2c(c1)[C@]1(C(=O)N2)[C@H](C(=O)N2CCN(c3ncccn3)CC2)[C@H]2C(=O)O[C@H](c3ccccc3)[C@H](c3ccccc3)N2[C@@H]1c1ccc(OCCO)cc1)C(=O)OC | -0.0572 | -0.609 | 1.09 | 0.607 | 0.363 | -0.612 | 0.895 (inactive) | -0.933 | -1.44 | -0.178 (inactive) |
| C=CCNC(=O)[C@H]1[C@@H]2C(=O)O[C@@H](c3ccccc3)[C@@H](c3ccccc3)N2[C@@H](c2ccc(O)cc2)[C@]12C(=O)N(C(=O)OCCOC)c1ccccc12 | -0.335 | 1.19 | -0.513 | -1.79 | -1.66 | -1.67 | 0.0113 (inactive) | -1.01 | 0.338 | -1.56 (inactive) |
| OCCCC1=CC(c2ccc(CN3CCCC3)cc2)N(Cc2sc3ccccc3c2Cl)CC1 (stereo not given) | 0.48 | -0.301 | 0.212 | -3.45 | -3.64 | 3.4 | 0.0544 (inactive) | -0.252 | -0.356 | 0.341 (inactive) |
| C=C(CCCC)/C(=C/C[C@@H](OC(=O)c1ccncc1)c1ccccc1OCCO)c1cnc2ccccc2c1 | 0.453 | 1.21 | -0.158 | -3.2 | -2 | 1.41 | -2 (inactive) | -0.629 | 1.46 | -0.488 (inactive) |
| C=CCC(OC(C)=O)[C@@H]1[C@@H](N(Cc2cc3ccccc3o2)C(=O)c2ccc(-c3ccccc3)cc2)c2cc(OCCCO)ccc2N1C(=O)c1ccc2ccccc2c1 (stereo not given in full) | 0.48 | 1 | 0.063 | 0.532 | 0.299 | 1.81 | -1.11 (inactive) | 0.868 | 0.32 | 0.457 (inactive) |
| [N-]=[N+]=NCc1ccccc1C[C@@]1(C(=O)N2CCOCC2)N=C(c2ccc(OCCCO)cc2)O[C@@H]1c1ccccc1 | -1.99 | 1.69 | -1.7 | -3.43 | -4.4 | -0.801 | 0.86 (inactive) | -1.25 | -1.12 | -1.32 (inactive) |
| COc1ccc(CCNC(=O)[C@@]2(Sc3ccc(C)cc3)CC(=O)N(C3Cc4ccccc4C3)[C@@H]2c2ccc(CO)cc2)cc1 | -0.342 | 0.67 | -1.16 | -0.729 | -1.35 | -0.114 | -0.775 (inactive) | -0.608 | -0.885 | 0.358 (inactive) |
| CCOC(=O)c1ccc(NC(=O)O[C@H]2[C@H](OC(=O)Nc3ccc4c(c3)OCO4)[C@H](OC(=O)Nc3ccc4c(c3)OCO4)[C@@H](OC)O[C@@H]2CO)cc1 | -0.83 | 0.529 | -1.02 | -0.982 | -1.21 | -0.691 | -0.289 (inactive) | -0.576 | -1.09 | -0.824 (inactive) |
| O=C1c2ccccc2[C@](Cc2ccccc2I)(C(=O)NCC(F)(F)F)[C@H](c2ccc(CO)cc2)N1C1CCCCC1 | 1.77 | 0.515 | 1.02 | -1.75 | -3.92 | 1.3 | 0.238 (inactive) | -0.434 | 0.23 | -0.0818 (inactive) |
| O=C1OCCC/C=C\[C@H]2OC34C=CCN(CCN5CCOCC5)C(=O)[C@H]3N(CCCCCCO)C(=O)[C@@H]4C12 (stereo not given in full) | 0.26 | 1.3 | 1.18 | 1.54 | 0.279 | 0.538 | 0.587 (inactive) | 0.0622 | -0.955 | -0.168 (inactive) |
| C=CCC(OC(C)=O)[C@@H]1[C@@H](N(Cc2ccc(-c3cccc(C(F)(F)F)c3)o2)C(=O)c2ccc(C)cc2)c2cc(OCCCO)ccc2N1C(=O)c1ccc2ccccc2c1 (stereo not given in full) | -0.403 | 0.821 | 0.236 | 0.47 | 0.966 | 3.41 | 0.586 (inactive) | 0.102 | -0.555 | 0.462 (inactive) |
| COC(=O)CCCCCCC(=O)Nc1ccc(NC(=O)CCCC[P+](c2ccccc2)(c2ccccc2)c2ccccc2)cc1 | -0.0008 | -0.297 | 0.67 | 0.134 | -0.268 | 1.58 | 1.03 (inactive) | -0.176 | -1.46 | 1.1 (inactive) |
| COc1ccc(C(O)C2C=CC3C(=O)N(c4ccccc4)C(=O)C3N2Nc2ccc([N+](=O)[O-])cc2)cc1 (stereo not given) | -0.27 | -1.06 | 0.168 | -0.495 | 0.0223 | -0.378 | -1.52 (inactive) | 0.0302 | -0.909 | 0.0404 (inactive) |
| C[C@]1(C(=O)NC2CC2)c2ccccc2C(=O)N(Cc2ccccc2)[C@H]1c1ccc(CO)cc1 | 0.395 | 1.51 | -0.577 | 0.855 | -0.655 | 1.66 | 0.195 (inactive) | -0.0462 | 0.263 | 0.54 (inactive) |
